Measurements reported in the OligoGym collection.

These sequences were tested against EFNB2 (assay: pooled miR-30 sensor sort-seq; sequence = guide strand). Conditions: shRNA.

Going from TATAGTACCAGTCCTTGTCCAG to TAAAAAACCAACATTGCTCTAT, the sensor-assay potency score (higher = more potent) rises from -0.415 to 0.0453.

For TTTTCCTTCTTAATAGTGCATC, the sensor-assay potency score (higher = more potent) was -0.818.

Each sequence was assayed against EGFLAM in the same assay as above. Conditions: shRNA.

Compared with TAGAGCATAACCGTGTGCCAAC, ATAACAATATCTTCTGAGCAGC is higher in sensor-assay potency score (higher = more potent): -1.37 for the first, -1.01 for the second.

Compared with ACACATTTGATCTTGATCCTGA, TTAGATATAGACATCTTCTTGC is higher in sensor-assay potency score (higher = more potent): 0.527 for the first, 0.604 for the second.

Compared with TAGTCATTGACACAGAAGCTGT, TCTCTGTAGAGCATAACCGTGT is higher in sensor-assay potency score (higher = more potent): -1.47 for the first, -0.368 for the second.

First: TTGATGTGTGATCTCTGGCAGC
Second: TAAGCTGCTATGCTCACACGAT
The sensor-assay potency score (higher = more potent) of the first is higher: -0.345 for the first, -0.515 for the second.

First: ATCTCTGTAGAGCATAACCGTG
Second: TTCTTGTCGAAATCTGGCCTGA
The sensor-assay potency score (higher = more potent) of the first is lower: -1.58 for the first, -0.665 for the second.

Compared with TGAATCACAACACAGTCACTGA, TTGAGGTCCACTTCTTGTCGAA is higher in sensor-assay potency score (higher = more potent): -0.715 for the first, -0.198 for the second.
